Experimental data reported in PubChem BioAssay (Tox21).
Where “and” joins values, the source holds several entries; their conditions need not be identical. Equal values may be shown once. Some compounds were tested as several samples or in several runs, with calls that do not always agree. Calls of active or inactive are those of the source. Where a call stands in place of a potency, no number is given. Calls come from the whole dose curve.

Biological target: Acetylcholinesterase (Homo sapiens) (UniProt P22303)
Experiment: Acetylcholinesterase (AChE) small molecule antagonists: enzyme-based qHTS assay (AID 1347397); note: nearly all actives have a fitted effect of over 55% in size
Details: Potency: AChE enzyme activity inhibition; series mostly up to 115 µM
Source text: National Center for Advancing Translational Sciences [NCATS]
Division of Preclinical Innovation [DPI]
U.S. Environmental Protection Agency [EPA]
National Institutes of Environmental Health Sciences [NIEHS]
National Toxicology Program [NTP]
U.S. Food and Drug Administration [FDA]
Acetylcholinesterase (AChE) is the primary cholinesterase in the body that hydrolyzes a key neurotransmitter, acetylcholine. Inhibition of AChE activity can lead to neurotoxicity. The known inhibitors include organophosphorous pesticides (OP), chemical warfare agents, drugs, and various phytochemicals.
An enzyme-based assay with the recombinant human AChE and Amplite Colormetric acetylcholinesterase assay kit (AAT Bioquest, Sunnyvale, CA) was used to evaluate the chemicals in the Tox21 10K library that inhibit AChE activity. The assay uses 5, 5-dithiobis-(2-nitrobenzoic acid) (DTNB) to quantify the thiocholine produced from the hydrolysis of acetylthiocholine by AChE.
Tox21 Assay Protocol Summary:
For the enzyme-based AChE assay, recombinant human AChE (50 mU/mL) in 4 uL/well was dispensed into black, clear-bottom 1536-well plates using a Multidrop Combi dispenser (Thermo Scientific, MA). Then, 23 nL of compound or DMSO (vehicle control) was transferred into the assay plates by a Pintool Station (Wako Automation, CA). The plates were incubated for 30 min at room temperature, followed by the addition of 4 uL of colorimetric detection cocktail solution (DTNB, acetylthiocholine) into each well using a Flying Reagent Dispenser (Beckman Coulter, CA) and then 10 min incubation at room temperature.
Potency is the fitted concentration of half-maximal effect.

Sequence of Acetylcholinesterase (Homo sapiens) (P22303 whole entry, looked up): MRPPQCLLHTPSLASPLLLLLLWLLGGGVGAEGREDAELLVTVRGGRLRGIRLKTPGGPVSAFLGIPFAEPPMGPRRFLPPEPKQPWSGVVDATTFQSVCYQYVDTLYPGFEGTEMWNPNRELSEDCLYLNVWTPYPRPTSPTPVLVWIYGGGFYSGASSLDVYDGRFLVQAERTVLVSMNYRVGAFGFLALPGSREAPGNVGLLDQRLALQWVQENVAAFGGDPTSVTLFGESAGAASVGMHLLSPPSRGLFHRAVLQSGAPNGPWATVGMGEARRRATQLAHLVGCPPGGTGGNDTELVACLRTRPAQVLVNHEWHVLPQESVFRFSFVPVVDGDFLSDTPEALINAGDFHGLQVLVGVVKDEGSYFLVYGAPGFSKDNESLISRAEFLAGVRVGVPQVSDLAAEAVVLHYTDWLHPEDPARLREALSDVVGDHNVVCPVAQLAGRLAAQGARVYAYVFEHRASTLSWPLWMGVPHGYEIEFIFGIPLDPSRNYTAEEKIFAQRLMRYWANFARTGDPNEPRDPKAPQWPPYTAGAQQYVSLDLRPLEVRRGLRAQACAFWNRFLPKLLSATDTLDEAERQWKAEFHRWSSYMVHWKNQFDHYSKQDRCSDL

Row | Structure (SMILES) | Potency
1 | Oc1ccc(Cl)cc1Cc1ccccc1 | inactive
2 | CCOP(=S)(OCC)OP(=S)(OCC)OCC | 72.9 µM (active) and 79.6 µM (active)
3 | Clc1ccccc1-c1nnc(-c2ccccc2Cl)nn1 | inactive
4 | COP(=O)(NC(C)=O)SC (stereo not given) | inactive
5 | Cc1ccc(N=CN(C)C=Nc2ccc(C)cc2C)c(C)c1 | inactive
6 | Nc1ccc2ccccc2c1 | inactive
7 | C=C(C)C#N | inactive
8 | COC(=O)Nc1nc2ccccc2[nH]1 | inactive
9 | CNC(=O)CSP(=S)(OC)OC | inactive
10 | Cn1c(-c2ccccc2)cc(-c2ccccc2)[n+]1C | inactive
11 | CC(O)CN(CC(C)O)CC(C)O (stereo not given) | inactive
12 | C[N+](C)(C)CC(=O)O | inactive
13 | O=S(=O)(O)C(F)(F)C(F)(F)C(F)(F)C(F)(F)C(F)(F)C(F)(F)C(F)(F)C(F)(F)F | inactive
14 | CC(C)(c1ccccc1)c1ccc(O)cc1 | inactive
15 | O=C1C(Cl)=C(Cl)C(=O)c2ccccc21 | 35.7 µM (active) and 25.2 µM (active)
16 | O=NN1CCOCC1 | inactive
17 | C[N+](C)(C)CC(=O)[O-] | inactive
18 | CCOS(=O)(=O)OCC | inactive
19 | CCNc1nc(Cl)nc(NC(C)(C)C#N)n1 | inactive
20 | CCN(CC)C(=O)C(C)Oc1cccc2ccccc12 (stereo not given) | inactive

Row | Structure (SMILES) | Potency
21 | OC(c1ccc(Cl)cc1)(c1cncnc1)c1ccccc1Cl (stereo not given) | inactive
22 | CCOC(=O)c1ccccc1N | inactive
23 | CCOP(=S)(OCC)SCn1c(=O)oc2cc(Cl)ccc21 | inactive
24 | ClCC(Cl)CCl | inactive
25 | CS(=O)(=O)NC(=O)c1cc(Oc2ccc(C(F)(F)F)cc2Cl)ccc1[N+](=O)[O-] | inactive
26 | CNC(=O)Oc1cccc2c1OC(C)(C)C2 | 726 nM (active) and 200 nM (active)
27 | COP(=S)(OC)Oc1ccc(S(=O)(=O)N(C)C)cc1 | inactive
28 | N#CCCCCC#N | inactive
29 | ClC(Cl)(Cl)Br | inactive
30 | CCC/C=N/O | 34.2 µM (active) and inactive
31 | CCOP(=S)(OCC)SCSC(C)(C)C | inactive
32 | CCCCCCCC[N+](C)(CCCCCCCC)CCCCCCCC | 79.5 µM (active) and inactive and 71 µM (active)
33 | NC(=O)CN1CCCC1=O | inactive
34 | CC(C)Nc1ccc(Nc2ccccc2)cc1 | inactive
35 | CC(C)(C#N)N=NC(C)(C)C#N | inactive
36 | CCCCSP(=O)(SCCCC)SCCCC | inactive
37 | CC1=C(C(=O)Nc2ccccc2)SCCO1 | inactive
38 | Cc1ccc([N+](=O)[O-])cc1 | inactive
39 | [CH3][Sn]([Cl])([Cl])[Cl] | inactive
40 | O=[N+]([O-])/N=C1\NCCN1Cc1ccc(Cl)nc1 | inactive
